CFTR F508del cor: F508del CFTR correction, initial screen, CFBE line, single point. activity (quench increase), % at 7.58 µM. 350,000 compounds, 0.36% hits. CFBE cells, YFP halide quenching; stimulated with forskolin plus potentiator P3; % fluorescence drop versus neutral controls;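 active = mean added fluorescence quench of at least 8% versus neutral control, with both replicates also reaching 8%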;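 note: cells transiently co-express mutant CFTR-F508del with the halide-sensitive YFP; corrector assay measuring rescue of mutant channel to the surface after 24 h compound exposure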
FGF22 binding: binders of human FGF22 protein, primary screen, FGF22 synaptogenesis inhibitor project, biophysical, thermal shift, single point; recombinant FGF22 thermal shift, SYPRO orange fluorescence; percent of sucrose octasulfate shift, DMSO zero; 340,000 compounds, 1.5% hits; activity (Tm shift, normalised), % at 9.99 µM; Fibroblast growth factor 22 (Homo sapiens), Q9HCT0;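 active = mean Tm shift, scaled 0 neutral to 100 positive control, at about 1.3% or above, every replicate too, limit read from the data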
Target sequence (Q9HCT0 whole entry, looked up): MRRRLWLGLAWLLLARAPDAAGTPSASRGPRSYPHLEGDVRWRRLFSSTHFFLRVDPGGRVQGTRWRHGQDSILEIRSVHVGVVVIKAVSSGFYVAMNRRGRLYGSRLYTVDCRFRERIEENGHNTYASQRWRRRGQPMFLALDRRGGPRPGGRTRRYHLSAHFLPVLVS
Vif inh: HIV Vif self-association inhibitors, primary screen, imaging, HEK293T, single point. 340,000 compounds, 0.35% hits. AID 602346, 2012. HEK293T cells, Vif self-association by quenched fluorescence, 24 h. inhibition, % at 7.49 µM; in the data active = inhibition above about 50%, passing the limit was not always enough
* marks the source's active call; other numbers are inactive results; · = no result given; + = active, no number. In the library only some 1.7% were active in any assay of this set; here they are far more common.

SMILES | CFTR F508del cor | FGF22 binding | Vif inh
CCNC(=O)C[C@H]1CC[C@@H](NC(=O)C2CC2)[C@@H](CO)O1 | 0 | 1 | ·
COc1ccccc1-c1cnc2c(c1)C(=O)N([C@H](C)CO)C[C@H](C)[C@@H](CN(C)Cc1ccc(C(=O)O)cc1)O2 | 2 | 0 | ·
CC(C)Oc1ccc(S(=O)(=O)N2CCOCC2)cc1NC(=O)CCCSc1ccccc1 | 8.4* | 0 | 0
CCN(CC)S(=O)(=O)c1ccc(N/N=C/c2ccc(O)cc2)nc1 | 1 | 0 | 6
COC(=O)c1c(-c2ccc(C)cc2)csc1NC(=O)c1c(-c2ccccc2)noc1C | 8.5* | 0 | ·
Cc1ccc(-n2nc3c(N4CCC(C(=O)NCCc5cccs5)CC4)nnc(C)c3c2C)cc1 | 4 | 0 | 51*
COC(=O)c1ccc(Cl)cc1NC(=O)/C=C/c1ccc(C)o1 | -5 | 44* | 4
NS(=O)(=O)c1ccc(NC(=O)CSc2ccccc2)cc1 | 3 | 0 | -12
S=C(NC1CCCC1)NC1CCCC1 | 0 | 0 | 53*
O=C(O)c1ccccc1CSc1nc2ccccc2n1Cc1ccccc1C(=O)O | 1 | 44* | -5
C[C@H](CO)N1C[C@H](C)[C@H](CN(C)C(=O)Nc2ccccc2)Oc2ccc(NC(=O)NC3CCCCC3)cc2C1=O | 0 | 0 | ·
CNC[C@@H]1OCCCC[C@H](C)Oc2ccc(NS(=O)(=O)c3ccc(Cl)cc3)cc2C(=O)N([C@H](C)CO)C[C@@H]1C | -2 | 0 | ·
O=C(N=Nc1c(O)[nH]c2ccc(Br)cc12)c1ccco1 | 1 | 0 | ·
CCNC(=O)C[C@H]1CC[C@H]2[C@@H](COC[C@@H](O)CN2C(=O)C2CCCC2)O1 | 3 | 0 | ·
CCc1c(C)nc(SCC(=O)N2CCN(c3ccccc3)CC2)[nH]c1=O | 0 | 44* | -5
S=C(N/N=C/c1ccccc1Cl)Nc1ccccc1 | · | · | -10
C[C@H]1CN([C@@H](C)CO)C(=O)c2cc(NC(=O)Nc3ccc4c(c3)OCO4)ccc2O[C@H]1CN(C)Cc1ccc(C(=O)O)cc1 | 1 | 0 | ·
C[C@H]1CN([C@@H](C)CO)C(=O)CCCn2nncc2CO[C@H]1CN(C)S(=O)(=O)c1ccc(F)cc1 | 3 | 0 | 1
OCC1(CCc2ccccc2)CCN(Cc2ccccc2Cl)CC1 | 0 | 0 | 0
O=C(C[C@H]1C=C[C@@H](NC(=O)C2CCOCC2)[C@H](CO)O1)Nc1ccc(-c2ccccc2)cc1 | -1 | 0 | ·
COc1ccc(C2CC3(O)NC(=O)C(C#N)(C3C)C2(C#N)C#N)cc1 (configuration not stated) | 0 | 0 | 66*
CN1C[C@@H]2[C@H](c3ccccc31)[C@H](CO)N2C(=O)C1CCCC1 | 3 | · | ·
O=C(N[C@H]1CC[C@H](CCn2cc(C3(O)CCCC3)nn2)O[C@H]1CO)c1ccccc1F | -3 | 0 | ·
C[C@H](CO)N1C[C@H](C)[C@@H](CN(C)C(=O)c2ccncc2)OCCCC[C@H](C)Oc2ccc(NC(=O)Cc3ccccc3)cc2C1=O | 3 | 0 | ·
COc1ccc(CNC(=O)NCCc2c[nH]c3ccccc23)cc1 | 0 | 0 | 8
CCNC(=S)Nc1ccc(N2CCCCC2)cc1 | -1 | -1 | -13
CCOc1cc(CO)cc(Br)c1OCC(=O)O | · | · | -6
O=C(O)CCCn1cc(NC(=O)COc2ccc([N+](=O)[O-])cc2)cn1 | · | 43* | 3
CCC(=O)NC(c1ccc(C)cc1)c1ccc2cccnc2c1O (configuration not stated) | 11* | 0 | 13

From PubChem BioAssay
